Measured values taken from PubChem BioAssay (NCI).
About 83,000 compounds went through this panel and 20% of them were active in at least one assay; those are over-represented in the sample as a whole.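 Plates (96-well) were seeded with cells, treated with compound at one concentration, and incubated for 48 hours before percent growth was determined.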 Values without a mark were called inactive. The source made the active and inactive calls. How the source made its calls: active means growth percent below 10; inactive means the rest.

Test system: UACC-62 melanoma
Experiment: NCI-60 one-dose screen, 48 h (100 = growth as untreated, 0 = no growth, -100 = all killed)
Details: 10 µM

Row | SMILES | growth
1 | COc1ccc2c(c1)O/C(=C\c1ncc([N+](=O)[O-])n1C)C2=O | -85.1% (active)
2 | N#Cc1cccc(OCc2nc(N)nc(N)c2-c2ccc(Cl)c(Cl)c2)c1 | 22.7%
3 | Cc1cs/c(=N\NC(=O)c2cc(-c3cc4ccccc4o3)nn2-c2ccccc2)n1-c1ccccc1 | 79.6%
4 | CC1(C)OC2=C(CC1Br)C(=O)C(=O)c1ccccc12 (centres undefined) | -78.9% (active)
5 | Cc1occc1-c1nnc(SCC(=O)c2ccc(NC(=O)CC(C)C)cc2)o1 | 104%
6 | CCN(CC)CCOc1nc2ccccc2c2c1-c1ccc(OC)cc1C2=O | 8.63% (active)
7 | COc1ccc(Nc2ncnc3c2c(SC)nn3-c2ccccc2)cc1 | 86.4%
8 | O=C(CC(C(=O)c1ccccc1)N1CCOCC1)c1ccccc1 (centres undefined) | 87.7%
9 | COc1cc(-c2cc(/C=C/C(=O)c3ccc(Cl)c(Cl)c3)[nH]n2)cc(OC)c1OC | 81.6%
10 | COc1ccc(-c2nc(-c3nc4ccc(OC)cc4[nH]3)cc3c2[nH]c2ccccc23)cc1 | 50%
11 | O=C(O)c1ccc(P(=O)(O)O)c([N+](=O)[O-])c1 | 108%
12 | COc1ccc2c(c1)O/C(=C\c1ccc([N+](=O)[O-])s1)C2=O | 30.6%
13 | COc1ccc2c(c1)sc1nc(-c3ccccc3)c(-c3cccnc3)n12 | 82.7%
14 | CCCCCC(=O)c1ccc(OCCCN2CCN(C(=O)OCC)CC2)cc1 | 87%
15 | CC(=O)n1c(-c2ccc(Cl)c(Cl)c2)cn(-c2ccc(Cl)cc2)c1=O | 18%
16 | C#Cc1ccc(-n2c(/C=C/c3ccc(O)cc3)nc3ncccc3c2=O)cc1 | 29.1%
17 | c1ccc(CNc2ncnc3scc(-c4cccs4)c23)nc1 | 56%
18 | O=C(Nc1ccncc1)C(=O)c1cn(S(=O)(=O)c2cccc3ccccc23)c2ccccc12 | 63.7%
19 | CCN(CC)Cc1cc(Nc2ccnc3cc(Cl)ccc23)ccc1OC | 104%
20 | O=C1Nc2ccc(Cl)cc2/C1=C\c1c(-c2ccc(Cl)cc2)nc2sc(C3CC3)nn12 | 38.4%
21 | Cc1cc(N(CCCNc2ccnc3cc(Cl)ccc23)Cc2ccc3c(c2)OCO3)nc(N2CCOCC2)n1 | 27.1%
22 | c1ccc(CO[C@H]2CO[C@H]3[C@@H]2OC[C@H]3OCc2ccccc2)cc1 | 95.9%
23 | Clc1cc2c(c(CSc3nc4ccccc4n4cccc34)c1)OCOC2 | 112%
24 | CCN(CC)CCOc1nc2ccc(OC)cc2c2c1-c1ccc(OC)cc1C2=O | 36%
25 | CCn1cc(C(=O)O)c(=O)c2cnc(N3CCCC3)nc21 | 108%

Test system: LOX IMVI melanoma
Experiment: as above
Details: 10 µM

Row | SMILES | growth
26 | Cc1ccc(C(=O)N2C/C(=C/c3ccc(F)cc3)C(=O)/C(=C/c3ccc(F)cc3)C2)cc1 | 54.5%
27 | COc1cc(NC(=O)CCSc2nc3ccc(C)cc3c(=O)n2Cc2ccccc2)cc(OC)c1OC | 71.6%
28 | O=C(Nc1cccc(-n2cc(-c3ccncc3)c(-c3cc(O)cc(Cl)c3)n2)c1)Nc1ccc(Cl)c(C(F)(F)F)c1 | 2.08% (active)
29 | CCC(=O)N1C/C(=C/c2ccc(Br)cc2)C(=O)/C(=C/c2ccc(Br)cc2)C1 | -87.7% (active)
30 | COc1cc(Cl)cc(-c2nn(-c3cccc(NC(=O)c4ccc(N5CCOCC5)c(C(F)(F)F)c4)c3)cc2-c2ccncc2)c1 | 47.3%
31 | O=C(C[P+](c1ccccc1)(c1ccccc1)c1ccccc1)C[P+](c1ccccc1)(c1ccccc1)c1ccccc1 | -87.2% (active)
32 | Nc1ccn(C2CC(O)C(CO)O2)c(=O)n1 (centres undefined) | 104%
33 | COc1ccc(Nc2nc3ccc(NC(=O)NC4CCCCC4)cc3[nH]c2=O)cc1 | 96.2%
34 | CC1(C)CCC(=NNC(N)=S)CC1 | 89%
35 | CCOC(=O)C1(CC(C)C)CCOC1=O (centres undefined) | 96.8%
36 | N#Cc1cc(-c2cc3ccccc3o2)oc1N | 3.98% (active)
37 | COc1ccc(-c2nc3ncccn3c2-c2nnc(-c3ccsc3C)o2)cc1 | 88.4%
38 | Oc1[nH]c2cc(Cl)ccc2c1/C=c1/ccc2c(c1)N=C(c1cc(F)cc(F)c1)N=2 | 37.7%
39 | CCCCCCCCCCCC[n+]1ccc(C(N)=O)cc1 | 25.6%
40 | COc1ccc2c(c1)O/C(=C\c1ncc([N+](=O)[O-])n1C)C2=O | -29.2% (active)
41 | N#Cc1cccc(OCc2nc(N)nc(N)c2-c2ccc(Cl)c(Cl)c2)c1 | 15.5%
42 | Cc1cs/c(=N\NC(=O)c2cc(-c3cc4ccccc4o3)nn2-c2ccccc2)n1-c1ccccc1 | 82.7%
43 | CC1(C)OC2=C(CC1Br)C(=O)C(=O)c1ccccc12 (centres undefined) | -77.3% (active)
44 | Cc1occc1-c1nnc(SCC(=O)c2ccc(NC(=O)CC(C)C)cc2)o1 | 105%
45 | CCN(CC)CCOc1nc2ccccc2c2c1-c1ccc(OC)cc1C2=O | -47.2% (active)

Row | SMILES | growth
46 | COc1ccc(Nc2ncnc3c2c(SC)nn3-c2ccccc2)cc1 | 92.7%
47 | O=C(CC(C(=O)c1ccccc1)N1CCOCC1)c1ccccc1 (centres undefined) | 88.4%
48 | COc1cc(-c2cc(/C=C/C(=O)c3ccc(Cl)c(Cl)c3)[nH]n2)cc(OC)c1OC | 29.6%
49 | COc1ccc(-c2nc(-c3nc4ccc(OC)cc4[nH]3)cc3c2[nH]c2ccccc23)cc1 | 27.2%
50 | O=C(O)c1ccc(P(=O)(O)O)c([N+](=O)[O-])c1 | 102%
51 | COc1ccc2c(c1)O/C(=C\c1ccc([N+](=O)[O-])s1)C2=O | 15.7%
52 | COc1ccc2c(c1)sc1nc(-c3ccccc3)c(-c3cccnc3)n12 | 91.4%
53 | CCCCCC(=O)c1ccc(OCCCN2CCN(C(=O)OCC)CC2)cc1 | 81.7%
54 | CC(=O)n1c(-c2ccc(Cl)c(Cl)c2)cn(-c2ccc(Cl)cc2)c1=O | 18.2%
55 | C#Cc1ccc(-n2c(/C=C/c3ccc(O)cc3)nc3ncccc3c2=O)cc1 | 55.5%
56 | c1ccc(CNc2ncnc3scc(-c4cccs4)c23)nc1 | 74.2%
57 | O=C(Nc1ccncc1)C(=O)c1cn(S(=O)(=O)c2cccc3ccccc23)c2ccccc12 | 61.5%
58 | CCN(CC)Cc1cc(Nc2ccnc3cc(Cl)ccc23)ccc1OC | 47.7%
59 | O=C1Nc2ccc(Cl)cc2/C1=C\c1c(-c2ccc(Cl)cc2)nc2sc(C3CC3)nn12 | 26%
60 | Cc1cc(N(CCCNc2ccnc3cc(Cl)ccc23)Cc2ccc3c(c2)OCO3)nc(N2CCOCC2)n1 | -24.2% (active)
61 | c1ccc(CO[C@H]2CO[C@H]3[C@@H]2OC[C@H]3OCc2ccccc2)cc1 | 98.4%
62 | Clc1cc2c(c(CSc3nc4ccccc4n4cccc34)c1)OCOC2 | 87.5%
63 | CCN(CC)CCOc1nc2ccc(OC)cc2c2c1-c1ccc(OC)cc1C2=O | -74.6% (active)
64 | CCn1cc(C(=O)O)c(=O)c2cnc(N3CCCC3)nc21 | 99.3%
